Assay outcomes as filed in PubChem.
Most compounds without a hit are left out; they make up all but 31% or so of the library.
CYP2C19 act = human CYP2C19 activators, primary screen, biochemical, luminescence | 96,000 tested, under 10 active | AID 1025, 2008 | activation factor at 5 µM | Cytochrome P450 2C19 (Homo sapiens), P33261 | recombinant CYP2C19, luciferin-H EGE luminescence; hits give high values; 0 = fully inhibited enzyme, 1 = untreated enzyme;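 active = activation factor of at least 2 at 5 µM in the primary screen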
CYP2C9 activ = human CYP2C9 activators, primary screen, biochemical, luminescence; Cytochrome P450 2C9 (Homo sapiens), P11712; actives 1.4% (n = 96,000); activation factor at 5 µM; recombinant CYP2C9, luciferin-H conversion; hits give high values; factor 1 = untreated enzyme, 0 = blocked;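 active = activation factor of 2 or more for CYP2C9 at a 5 µM dose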
Target sequence (P11712 whole entry, looked up): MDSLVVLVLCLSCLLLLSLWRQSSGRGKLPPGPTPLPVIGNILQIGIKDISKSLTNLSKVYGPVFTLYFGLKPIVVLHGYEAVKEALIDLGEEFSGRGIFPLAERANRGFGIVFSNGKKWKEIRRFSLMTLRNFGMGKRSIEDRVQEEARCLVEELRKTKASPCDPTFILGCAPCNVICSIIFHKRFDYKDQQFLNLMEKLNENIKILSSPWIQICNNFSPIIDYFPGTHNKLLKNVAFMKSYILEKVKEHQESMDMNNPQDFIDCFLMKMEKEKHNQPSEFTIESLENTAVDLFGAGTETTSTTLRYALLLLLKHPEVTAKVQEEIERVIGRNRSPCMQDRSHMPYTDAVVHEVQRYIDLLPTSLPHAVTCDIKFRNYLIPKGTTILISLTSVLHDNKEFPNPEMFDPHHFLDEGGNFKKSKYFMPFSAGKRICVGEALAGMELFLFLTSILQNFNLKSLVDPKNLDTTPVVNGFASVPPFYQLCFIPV
CYP2C19 inhib = blockers of cytochrome P450 2C19 activity – biochemical, luminescence, ADME assay, primary screen | actives 21% (n = 96,000) | P33261 | CYP2C19 Supersomes, luciferin-H EGE luminescence, 30 min | AID 778, 2007 | inhibition, % at 5 µM;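 active = CYP2C19 inhibition above a set limit at 5 µM in the primary screen, cut at about 50% in these data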
CYP2C9 inhib = blockers of cytochrome P450 2C9 activity – biochemical, luminescence, ADME assay, primary screen. CYP2C9 Supersomes, luciferin-H conversion. inhibition, % at 5 µM. actives 20% (n = 96,000);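 active = blocking of liver enzyme CYP2C9 beyond about 50% at 5 µM, limit read from the data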
Each line names hits and unclear results; the compound was inactive in the other large screens.

CSc1ccc(CNc2ccccn2)cc1	CYP2C19 inhib 63.2
COC(=O)c1sccc1NC(=S)N1CC(C)CC(C)C1 (configuration not stated)	CYP2C19 inhib 83, CYP2C9 inhib 70
Cc1cc(C)cc(-n2ccnc2SCC(=O)Nc2nccs2)c1	none
CCCn1nc(C(=O)NCc2ccccn2)c2ccccc2c1=O	none
CCCCc1cc(=O)oc2cc(C)cc(OC(C)C(=O)O)c12 (configuration not stated)	none
CCOC(=O)CSc1nnc(-c2ccoc2C)n1-c1ccc(OCC)cc1	CYP2C19 inhib 92, CYP2C9 inhib 82
O=C(Cn1c(C(F)(F)F)nc2ccccc21)c1ccccc1	CYP2C19 inhib 53
COC(=O)c1cc(=O)n(Cc2ccc(OC)c(OC)c2)c(=Nc2ccc(F)cc2)s1	none
CC(C)(C)c1ccc(S(=O)(=O)NCC(=O)Nc2sc3c(c2C(N)=O)CCCC3)cc1	CYP2C9 inhib 55.0
CC1CCCC(NC(=O)CCn2c(=O)oc3ccccc32)C1C (configuration not stated)	CYP2C9 activ 2
CCOC(=O)c1[nH]c2ccc(Br)cc2c1NC(=O)CCN1CCC(C)CC1	CYP2C19 inhib 58
Cn1c(SCC(=O)N2CCOCC2)nc(O)cc1=O	none
COC(=O)C(CC(C)C)Oc1ccc2c(C)cc(=O)oc2c1 (configuration not stated)	CYP2C9 inhib 65
O=C(Nc1cccnc1)c1ccc(COc2ccccc2Br)o1	CYP2C19 inhib 89, CYP2C9 inhib 60
O=C(NCCN1CCOCC1)N1c2ccccc2Sc2ccccc21	none
CCOC(=O)C(Cc1ccccc1)NS(=O)(=O)c1ccc(NC(C)=O)cc1 (configuration not stated)	CYP2C19 inhib 67
Cc1nn(Cc2ccccc2)c2sc(C(=O)NCc3cccnc3)cc12	CYP2C19 inhib 62.2, CYP2C9 inhib 82.0
COc1cc(S(=O)(=O)Nc2c(C)cc(C)cc2C)ccc1Cl	none
Cc1c(NC(=O)c2ccc(Br)o2)c(=O)n(-c2ccccc2)n1C	none
COC(=O)c1ccc(NC(=O)CSC2=Nc3ccccc3C3CC=NN23)cc1 (configuration not stated)	CYP2C19 inhib 68, CYP2C9 inhib 69
COc1ccc(NC(=O)NC(C)c2ccncc2)cc1OC (configuration not stated)	CYP2C9 inhib 60
Cc1cc(S(=O)(=O)N2CCCCCC2)c(Cl)cc1Cl	CYP2C19 inhib 73
CC1(C)CC(=O)c2cn3nc(C(F)(F)F)nc3nc2C1	CYP2C19 inhib 56
O=C(CCNc1ccc(F)cc1)c1cccc([N+](=O)[O-])c1	CYP2C19 inhib 56
Cc1ccccc1C(=O)Nc1nc(=S)ss1	CYP2C9 inhib 81.3
CC1CCN(S(=O)(=O)c2ccc(Cl)cc2Br)CC1	CYP2C19 inhib 68
Cc1noc(/C=C/N(C)C)c1S(=O)(=O)N1CCCC(C(=O)NCc2ccccc2Cl)C1 (configuration not stated)	CYP2C9 inhib 78
Cc1cc(C)c(S(=O)(=O)N2CCCC(C(=O)NCCC3=CCCCC3)C2)c(C)c1 (configuration not stated)	none
Cc1csc(NC(=O)COc2ccc3c(C)cc(=O)oc3c2)n1	none
Cc1cc2c(c(=O)o1)C(C13C=CC(CC1)C3)C(C#N)=C(N)O2 (configuration not stated)	CYP2C19 inhib 72, CYP2C9 inhib 75
Cc1ccc(C)c(N2CCN(c3nc4ccccc4c(=O)n3Cc3ccccc3)CC2)c1	none
Cc1c(Cl)cccc1-c1ccc(/C=N/n2cnnc2)o1	CYP2C19 inhib 88, CYP2C9 inhib 71
CCOC(=O)c1c(NC(=O)c2ccccc2Br)sc2c1CCc1ccccc1-2	none
Cc1ccc(NC(=O)CCC(=O)NNC(=O)C(c2ccccc2)c2ccccc2)c(C)c1	none
CCOC(=O)N(CC)OC(=O)Nc1ccc(Cl)cc1	CYP2C19 inhib 78, CYP2C9 inhib 58
Cc1nc2scc(-c3cccs3)c2c(=O)n1CC(=O)O	none
Cc1occc1C(=O)NNC(=S)Nc1ccccc1	none
COc1ccc(NC(=O)CS(=O)CC(=O)Nc2cc(Cl)ccc2OC)cc1 (configuration not stated)	none
CCN(CC(=O)Nc1c(C(=O)OC)[nH]c2ccccc12)c1ccc2c(c1)OCO2	CYP2C19 inhib 50, CYP2C9 inhib 70
COC(=O)Cc1cc(=O)n2[nH]c(C)c(-c3ccccc3)c2n1	none
Cc1ccc(-c2cnc(N)n2C)cc1C	none
CCS(=O)(=O)NCCc1cc2ccc(C)cc2[nH]c1=O	none
COc1cc(CNc2ncn[nH]2)cc(Br)c1OC	none
CC1CCc2nc(NC(=O)CN3CCN(c4ccc(F)cc4)CC3)sc2C1 (configuration not stated)	none
CCC(=O)Nc1ccc(-c2nc(-c3ccccc3)n(CC(=O)N3CCCCC3)n2)cc1	none
COc1ccccc1/C=C/CN1CC(C)OC(C)C1 (configuration not stated)	none
COc1ccc(NC(=O)c2cc(CN3C(=O)c4ccccc4C3=O)ccc2OC)cn1	CYP2C9 inhib 78.5
COC(=O)CNC(=O)c1cccc(F)c1	none
Cc1cc(=O)[nH]c(N2CCCC2)n1	none
CCCCc1ccc(NC(=O)C2CCCO2)cc1 (configuration not stated)	none
Cc1oc(-c2ccccc2Cl)nc1Cn1cccc1C1=NC(c2ccccc2)CO1 (configuration not stated)	CYP2C9 inhib 75
COC(=O)c1ccc(C2NC(=S)N(c3ccccc3)C(C)=C2C(=O)Nc2ccccc2OC)cc1 (configuration not stated)	CYP2C19 inhib 79.5, CYP2C9 inhib 80.7
O=[N+]([O-])/C(C(Cl)=C(Cl)Cl)=C(\Nc1ccc(F)cc1)n1cncn1	none
CCOC(=O)C1CCN(S(=O)(=O)c2cc(Br)cc3c2N(C(=O)C2CC2)CC3)CC1	CYP2C19 inhib 59.8
CCCCN(CCCC)c1ccc(C(=O)c2ccccc2C(=O)O)c(O)c1	CYP2C9 inhib 64
Cc1ccc(-c2csc(NC(=O)COC(=O)c3cccc(S(=O)(=O)N4CCOCC4)c3)n2)cc1	none
Cc1ccccc1CN1CCN(CC(=O)NCc2ccc3c(c2)OCO3)C1=O	CYP2C9 inhib 76
COc1cc(CN2CCN(c3ccccc3F)CC2)cc(OC)c1O	CYP2C19 inhib 80.1
N#Cc1c(/N=C/c2cccs2)sc2c1CCCCC2	CYP2C19 inhib 69.8, CYP2C9 inhib 94.0
O=C1Nc2ccc(S(=O)(=O)NCc3ccccn3)c3cccc1c23	none
COc1cccc(-c2nnc(NC(=O)Cc3cccs3)s2)c1	none
CCOc1ccccc1N1CCN(S(=O)(=O)c2ccc3c4c(cccc24)C(=O)N3)CC1	CYP2C19 inhib 90.9, CYP2C9 inhib 73.4
O=C(O)Cn1c(C(F)(F)F)nc2ccccc21	none
N#Cc1c(NC(=O)CSc2ccccn2)oc(-c2ccccc2)c1-c1ccccc1	CYP2C9 inhib 85.7
CCOc1cc(S(=O)(=O)Nc2ccccn2)ccc1F	none
Cc1onc(-c2c(F)cccc2Cl)c1C(=O)NC1CCSC1=O (configuration not stated)	CYP2C19 inhib 82, CYP2C9 inhib 65
O=C(C1CCN(S(=O)(=O)N2CCCC2)CC1)N1CCCCC1	none
